Rows were chosen to be rich in hits. Some 3.3% of all compounds tested hit in one or more screens of this group.
HCV inhibitor = blocks hepatitis C virus. Huh7.5.1 HCVcc-Cre infection, luciferase reporter, 44 h. Potency, µM (top dose mostly 41.8 µM), usual class: inhibitors. 3.4% of 340,000 active; active = well fitted inhibition curve with a large enough effect; inconclusive = small, poorly fitted or top-dose-only effect, or another doubt; inactive = no such curve, though single readings can be large or run the other way
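Cells seeded at 1,000/well and cultured 4 h, then compounds added followed by HCVcc-Cre virus (~0.5 moi). After 44 h further culture, luciferase substrate was added, plates held 15 min at room temperature, and luminescence read for 15 sec.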
VACV mCherry inh = inhibitors of vaccinia virus infection (mCherry reporter signal); Vaccinia virus mCherry reporter infection, fluorescence; Potency, µM (top dose mostly 36.5 µM), most hits filed as inhibitors; 0.63% of 310,000 active; calls by dose curve; tested in A549 cells; note: nearly all actives have a fitted effect of over 35% in size
Vaccinia Venus = inhibitors of vaccinia virus (Venus reporter); Vaccinia virus Venus reporter expression, fluorescence; Potency, µM (top dose mostly 36.5 µM), actives largely listed as inhibitors; 0.46% of 330,000 active; AID 720580; calls by dose curve; tested in A549 cells; note: nearly all actives have a fitted effect of over 30% in size
Large screens that a line does not name were inactive.

COc1cc(CNc2ccc3[nH]c(=O)[nH]c3c2)ccc1OCc1cccc(C)c1	HCV inhibitor 6.31µM, VACV mCherry inh inconclusive, Vaccinia Venus inconclusive
C=CCn1c(SCc2ccc(C(=O)Nc3nccs3)cc2)nnc1-c1ccc(C)c(Cl)c1	HCV inhibitor 8.9µM, VACV mCherry inh inconclusive, Vaccinia Venus inconclusive
CCN(CC)Cc1cc(C(C)=O)ccc1OCC(C)C	none
COc1ccc(-n2c(-c3ccc(Cl)cc3)c[n+]3c2CCc2ccccc2-3)cc1	none
O=C(NCCc1ccccc1)c1ccc(Cl)c(S(=O)(=O)N2CCCC2)c1	HCV inhibitor 10µM (no result: VACV mCherry inh, Vaccinia Venus)
C/C(=N\NC(=O)CO/N=C(\C)c1cccs1)c1ccc(N)cc1	none (no result: VACV mCherry inh, Vaccinia Venus)
CC(=O)c1ccc(-c2ccc3c4c(ccc3c2)OC(CNC(=O)[C@@H]2CCCN2C(C)=O)C4)s1 (stereo not given in full)	none (no result: HCV inhibitor)
COc1cc(C2CC(=O)Nc3c2c(=O)n(C)c2ncnn32)cc(OC)c1OC (stereo not given)	none (no result: HCV inhibitor)
CCCOc1ccc2ccccc2c1/C=N/n1cnnc1	HCV inhibitor inconclusive
COc1ccc(OC)c(CN2CCN(C(=O)c3cc(S(=O)(=O)Nc4ccccc4OC)ccc3C)CC2)c1	HCV inhibitor 14µM
CC(C)(C)c1ccc(C(=O)OCC(=O)Nc2sc3c(c2C#N)CCC3)cc1	none
Clc1ccc2c(c1)c1cc(Cl)ccc1n2CN1CCOCC1	HCV inhibitor 22.4µM, VACV mCherry inh inconclusive, Vaccinia Venus inconclusive
CCc1ccc(-c2cc(C(F)(F)F)n3nc(C(=O)Nc4cnn(Cc5ccc(C)cc5)c4)cc3n2)s1	HCV inhibitor 11.2µM (no result: VACV mCherry inh, Vaccinia Venus)
CCN(CC)C(=O)C1=C(C)N(CCC2=CCCCC2)C(=O)C(CC(=O)NCc2cccc3ccccc23)C1 (stereo not given)	none (no result: HCV inhibitor)
CN(C)CCNC(=O)/C(=C/c1ccc(-c2cccc([N+](=O)[O-])c2)o1)NC(=O)c1ccccc1	HCV inhibitor 10µM
C(=Nc1cccnc1)c1ccnc2ccccc12	none (no result: HCV inhibitor)
ClCCN(CCCl)c1ccc(-n2cnc3c(Cl)ncnc32)cc1	HCV inhibitor 13µM
COc1ccc(CC(=O)Nc2nc(C(C)(C)C)cs2)cc1	HCV inhibitor 10µM, VACV mCherry inh inconclusive
CN(C(=O)CSc1nnc(Nc2ccccc2)s1)c1c(N)n(Cc2ccccc2)c(=O)[nH]c1=O	none
COc1cccc(CNS(=O)(=O)c2cnc(N)nc2)c1	none (no result: HCV inhibitor)
COc1ccc(-n2nc(C(=O)N3CCCCC3)c3c4ccccc4n(C)c3c2=O)cc1Cl	none (no result: HCV inhibitor)
CC(C)c1ccc(NC(=O)Cn2cc(S(=O)(=O)N3CCN(c4ccccc4F)CC3)c3ccccc3c2=O)cc1	none (no result: HCV inhibitor)
COc1cccc(-c2nc3cc(SC)ccc3cc2CN(C(=O)c2csc(C)n2)C2CC2)c1	none (no result: HCV inhibitor)
COc1cccc(C(C)(O)c2nc(-c3ccc(OC)nc3)cs2)c1 (stereo not given)	none (no result: HCV inhibitor)
O=C(COC(=O)c1cc([N+](=O)[O-])ccc1N1CCOCC1)Nc1ccc(Cl)cn1	HCV inhibitor inconclusive, VACV mCherry inh inconclusive, Vaccinia Venus 28.2µM
CC[n+]1c(/C=C2\C=C(C)CC(C)(C)C2)sc2ccccc21	HCV inhibitor 6.31µM
Fc1ccccc1-n1ncc2c1ncn1nc(COc3ccc(Cl)cc3)nc21	none (no result: HCV inhibitor)
CCCNC(=S)N1CCC(NC(=O)c2ccc(C)cc2)CC1	none
CN(C)c1ccc(C(=C2c3ccccc3-c3ccccc32)c2ccc(N(C)C)cc2)cc1	none (no result: HCV inhibitor)
Cc1oc2cc3oc(=O)c(CCC(=O)NCCCn4ccnc4)c(C)c3cc2c1C	HCV inhibitor inconclusive, VACV mCherry inh inconclusive
CN(C)c1ccc(C=c2c3ccccc3n3c2cc(-c2ccc(Cl)cc2)[n+]3C)cc1	HCV inhibitor inconclusive
CCc1ccc(C=O)cc1	none (no result: HCV inhibitor)
O=C1NC(Cc2ccc(O)cc2)c2nc3cc(Cl)ccc3c(=O)n2-c2cc(Cl)ccc21 (stereo not given)	HCV inhibitor 25µM, VACV mCherry inh inconclusive, Vaccinia Venus inconclusive
COc1ccc(CNC(=O)C2=CC(c3ccc(OC)c(OC)c3)=NS(=O)(=O)N2C)cc1	none
Cc1ccc(/C=C2\C(=O)Nc3ccccc32)o1	HCV inhibitor inconclusive
CCC1CCCCN1CCCNC(=O)C1CCN(Cc2nc(-c3ccc(Cl)cc3)oc2C)CC1 (stereo not given)	HCV inhibitor 1.41µM (no result: VACV mCherry inh, Vaccinia Venus)
Cc1ccc([C@H]2C[C@H](O)[C@@H](n3cc(C4CC4)nn3)CN2Cc2cccs2)cc1	VACV mCherry inh inconclusive, Vaccinia Venus 11µM (no result: HCV inhibitor)
COc1cccc(CN(C)C(=O)c2[nH]c(C)c(C(C)=O)c2C)c1OC	HCV inhibitor 11µM
CC(C)Oc1ccc(C(=O)OCC(=O)NC(=O)NC2CCCC2)cc1	none (no result: VACV mCherry inh, Vaccinia Venus)
O=C(Nc1ccccn1)c1ccc(Cl)c(S(=O)(=O)N2CCCC2)c1	none
Cc1nc(-c2ccc(C)c(N3CCN(C(=O)Nc4ccc(Br)cc4)CC3)c2)no1	Vaccinia Venus inconclusive (no result: HCV inhibitor)
